Assay results taken from PubChem BioAssay (NCI).
The panel holds about 83,000 compounds, 20% with a hit somewhere; the sample as a whole holds those more often.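 Interpretation: 100, growth as untreated; towards 0, rising growth inhibition; 0, no net growth; 0 to -100, cell death. Compounds scoring below 10 were considered active.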 Active and inactive are the calls of the source.

Legend:
Test in all cases: NCI-60 one-dose screen, 48 h (100 = growth as untreated, 0 = no growth, -100 = all killed)
Details in all cases: 10 µM unless noted
DU-145 prostate = system: DU-145 prostate
K-562 leukemia = system: K-562 leukemia
MALME-3M melanoma = system: MALME-3M melanoma
MDA-MB-231 breast = system: MDA-MB-231 breast
RXF 393 renal = system: RXF 393 renal
SF-268 CNS = system: SF-268 CNS
SF-295 CNS = system: SF-295 CNS
SF-539 CNS = system: SF-539 CNS
UACC-257 melanoma = system: UACC-257 melanoma
M14 melanoma = system: M14 melanoma
HCT-15 colon = system: HCT-15 colon
HT29 colon = system: HT29 colon
SNB-75 CNS = system: SNB-75 CNS
U251 CNS = system: U251 CNS
PC-3 prostate = system: PC-3 prostate
SK-MEL-5 melanoma = system: SK-MEL-5 melanoma
UACC-62 melanoma = system: UACC-62 melanoma
LOX IMVI melanoma = system: LOX IMVI melanoma
SK-MEL-28 melanoma = system: SK-MEL-28 melanoma
SNB-19 CNS = system: SNB-19 CNS

Measured: growth

CN1CCN(Cc2ccc(NC(=O)c3cncc(C#Cc4cnc5ccc(OCC(F)F)nn45)c3)cc2C(F)(F)F)CC1
active: DU-145 prostate -85.8% | K-562 leukemia 0.0269% | MALME-3M melanoma -86.2% | MDA-MB-231 breast -66.7% | RXF 393 renal -81% | SF-268 CNS -56.6% | SF-295 CNS -76.6% | SF-539 CNS -90.6% | UACC-257 melanoma -33.7% | M14 melanoma -89% | HCT-15 colon -57.4% | HT29 colon -66% | SNB-75 CNS -95.1% | U251 CNS -72.7% | PC-3 prostate -19.4% | SK-MEL-5 melanoma -95.7% | UACC-62 melanoma -46.8% | LOX IMVI melanoma -91.2% | SK-MEL-28 melanoma -82.4%

O=C1C(SCc2ccccc2)=C(Cl)CN1c1ccc(Cl)cc1
active: LOX IMVI melanoma 5.82%
inactive: DU-145 prostate 49.5% | K-562 leukemia 52.9% | MALME-3M melanoma 103% | MDA-MB-231 breast 101% | RXF 393 renal 107% | SF-268 CNS 108% | SF-295 CNS 102% | SF-539 CNS 97.9% | UACC-257 melanoma 97.2% | M14 melanoma 78% | HCT-15 colon 88.6% | HT29 colon 84.5% | SNB-75 CNS 103% | U251 CNS 86.3% | PC-3 prostate 107% | SK-MEL-5 melanoma 99.3% | UACC-62 melanoma 93.5% | SK-MEL-28 melanoma 88.1%

C[C@H]1OCC2(CCN(c3cnc(C(=O)Nc4cc(F)cc5cccnc45)cn3)CC2)[C@H]1N
active: K-562 leukemia 6.28%
inactive: DU-145 prostate 78.2% | MALME-3M melanoma 48.1% | MDA-MB-231 breast 31.6% | RXF 393 renal 58.4% | SF-268 CNS 72.2% | SF-295 CNS 92.2% | SF-539 CNS 68.4% | UACC-257 melanoma 101% | M14 melanoma 71.2% | HCT-15 colon 14.5% | HT29 colon 30.3% | SNB-75 CNS 62.9% | U251 CNS 66.3% | PC-3 prostate 50.8% | SK-MEL-5 melanoma 93.2% | UACC-62 melanoma 31.7% | LOX IMVI melanoma 33.2% | SK-MEL-28 melanoma 61.4%

COc1ccc(-c2cc(-c3ccc(N(C)C)cc3)n3c(n2)nc2ccccc23)cc1
active: SK-MEL-5 melanoma 3.05%
inactive: DU-145 prostate 73.3% | K-562 leukemia 20.8% | MALME-3M melanoma 118% | MDA-MB-231 breast 75.2% | RXF 393 renal 86.5% | SF-268 CNS 76.9% | SF-295 CNS 48.6% | SF-539 CNS 82.6% | UACC-257 melanoma 58% | M14 melanoma 29.1% | HCT-15 colon 50.7% | HT29 colon 54.1% | SNB-75 CNS 95.2% | U251 CNS 40.5% | PC-3 prostate 28.1% | UACC-62 melanoma 48.2% | LOX IMVI melanoma 66.3% | SK-MEL-28 melanoma 77%

CC1=C(C)C(=O)C(Nc2ccc(C)c(C)c2)=C(Br)C1=O
active: K-562 leukemia -2.41% | LOX IMVI melanoma -54.6%
inactive: DU-145 prostate 109% | MALME-3M melanoma 114% | MDA-MB-231 breast 65.1% | RXF 393 renal 87.9% | SF-268 CNS 98.4% | SF-295 CNS 92.9% | SF-539 CNS 98.9% | UACC-257 melanoma 98.5% | M14 melanoma 96.5% | HCT-15 colon 92.3% | HT29 colon 107% | SNB-75 CNS 73.2% | SNB-19 CNS 97.4% | U251 CNS 102% | PC-3 prostate 85% | UACC-62 melanoma 96.4% | SK-MEL-28 melanoma 111%

O=c1c2cc(-c3ccc(F)cc3F)ccc2n(Nc2ccccc2)c(=O)n1-c1cccc(C(F)(F)F)c1
active: K-562 leukemia 6.95% | MALME-3M melanoma -18.4% | MDA-MB-231 breast -5.2% | RXF 393 renal 5.77% | SF-295 CNS -2.47% | UACC-257 melanoma -1.25% | SNB-75 CNS -8.2% | U251 CNS 9.58% | PC-3 prostate 1.28% | LOX IMVI melanoma -4.69%
inactive: DU-145 prostate 26.6% | SF-268 CNS 22% | SF-539 CNS 18% | M14 melanoma 21.6% | HCT-15 colon 11.4% | HT29 colon 59.3% | SNB-19 CNS 11.5% | UACC-62 melanoma 10.9% | SK-MEL-28 melanoma 29.5%

O=C(CSc1nnc(-c2cccs2)n1-c1ccccc1)Nc1ccccc1
active: SNB-75 CNS -0.436%
inactive: DU-145 prostate 83.3% | K-562 leukemia 49.6% | MALME-3M melanoma 35.2% | MDA-MB-231 breast 76.4% | RXF 393 renal 59.8% | SF-268 CNS 60% | SF-295 CNS 90.1% | SF-539 CNS 60.7% | UACC-257 melanoma 85.4% | M14 melanoma 88.2% | HCT-15 colon 80.3% | HT29 colon 91.1% | SNB-19 CNS 54.1% | U251 CNS 84.3% | PC-3 prostate 83% | UACC-62 melanoma 67.7% | LOX IMVI melanoma 71.9% | SK-MEL-28 melanoma 76.9%

O=C(COc1ccc(/C=C2\C(=O)Nc3ccc(Cl)cc32)cc1)Nc1ccc(Cl)cc1
inactive: HCT-15 colon 42.1%

COc1ccc2[nH]cc(/C=N/Nc3ccnc4cc(Cl)ccc34)c2c1
active: HCT-15 colon -88.1%

C#C[C@]1(O)CC[C@H]2[C@@H]3CC=C4c5sc(Nc6cc(Cl)ccc6OC)nc5CC[C@]4(C)[C@H]3CC[C@@]21C
active: K-562 leukemia 4.32% | RXF 393 renal -74.9% | SF-295 CNS -62.4% | SF-539 CNS -22.1% | UACC-257 melanoma -16.3% | SNB-75 CNS -1.39% | PC-3 prostate -9.76% | SK-MEL-5 melanoma -43.9% | UACC-62 melanoma -3.92% | LOX IMVI melanoma -71.7% | SK-MEL-28 melanoma -59.1%
inactive: DU-145 prostate 19.1% | MALME-3M melanoma 12.1% | MDA-MB-231 breast 43.6% | SF-268 CNS 24.6% | HCT-15 colon 16.3% | HT29 colon 34.9% | SNB-19 CNS 28.3% | U251 CNS 15.3%
